In the library only some 8.7% were active in any assay of this set; here they are far more common.
Vaccinia mCherry = inhibitors of vaccinia virus infection (mCherry reporter signal) | Vaccinia virus mCherry reporter infection, fluorescence | Potency, µM (series often up to 36.5 µM), hits mostly inhibitors | hit rate 0.63% among 310,000 | AID 720579; calls by dose curve; tested in A549 cells; note: nearly all actives have a fitted effect of over 35% in size
Pf growth 48h = P. falciparum growth inhibition at 48 hours (one generation). P. falciparum luciferase growth in erythrocytes, 48 h. hit rate 5.9% among 310,000. AID 504832. Potency, µM (series often up to 28.7 µM), hits mostly inhibitors
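Parasite viability was followed by luminescence of a genomically integrated firefly luciferase. Cultures held 0.1% parasitemia at 2% hematocrit (final), incubated under 5% CO2 at 37 C.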
Vaccinia Venus = inhibitors of vaccinia virus (Venus reporter); hit rate 0.46% among 330,000; Vaccinia virus Venus reporter expression, fluorescence; AID 720580; Potency, µM (doses to about 36.5 µM), most hits filed as inhibitors; calls by dose curve; tested in A549 cells; note: nearly all actives have a fitted effect of over 30% in size
Pf growth 96h = P. falciparum growth inhibition at 96 hour, primary screen for plastid delayed-death inhibitors; P. falciparum luciferase reporter growth, 96 h; Potency, µM (doses to about 28.7 µM), hits mostly inhibitors; hit rate 6.9% among 320,000; AID 504834
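P. falciparum expressing integrated firefly luciferase grown in erythrocytes (2% hematocrit, 0.05% parasitemia final) with compounds for 96 hours at 37 C, 5% CO2. Growth inhibition read as loss of luminescence after adding luciferase detection reagent.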
AMA1-RON2 inh = disrupts binding of P. falciparum AMA1 to RON2; AlphaScreen AMA1-biotinylated RON2 peptide binding; Potency, µM (titrated, usually from 58.2 µM), usual class: inhibitors; hit rate 0.2% among 360,000; AID 720542; note: nearly all actives have a fitted effect of over 45% in size
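AMA1 (3D7) with his tag at 25 nM final met compounds first, then biotinylated RON2 peptide at 25 nM; detection used donor plus acceptor beads, 10 µg/mL apiece, read by AlphaScreen after 30 min at room temperature.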
Numbers stand for hits; [ ] = dose if it differs, or a comment. Unless noted, calls come from the whole dose curve; as a rule, active = well fitted curve in the direction sought with a large enough effect; inconclusive = small, poorly fitted or top-dose-only effect, or another doubt; inactive = no such curve, though single readings can be large; an effect the other way counts as inactive or inconclusive.

Cc1noc(N)c1C(=O)Nc1ccccc1F was read as Vaccinia mCherry inactive[1.46 µM], Pf growth 48h inactive, Vaccinia Venus 7.94µM, Pf growth 96h inconclusive and AMA1-RON2 inh inactive.
CCOC(=O)C1=C(C)N(CCCCCC(=O)O)C(=O)NC1c1cccc([N+](=O)[O-])c1 (stereo not drawn) was read as Vaccinia mCherry inactive, Pf growth 48h inactive, Vaccinia Venus inactive, Pf growth 96h inactive and AMA1-RON2 inh inactive.
Screening Cc1ccc(C(=O)Nc2cccc(C(F)(F)F)c2)cc1Nc1cnccn1 returned Vaccinia mCherry inactive, Pf growth 48h inconclusive, Vaccinia Venus inactive, Pf growth 96h inconclusive and AMA1-RON2 inh inactive.
For O=C(Nc1cccc2cccnc12)c1ccc(-c2cccc(Cl)c2)o1 the results were Vaccinia mCherry inactive and Vaccinia Venus inactive.
COc1ccccc1NC(=O)C1=C(C)Nc2ncnn2C1c1cccn1C (stereo not drawn) was read as Vaccinia mCherry inactive and Vaccinia Venus inactive.
O=C(Nc1c(Cl)cccc1Cl)c1cccc2c1C(=O)N(C1CCCCC1)C2 was read as Vaccinia mCherry inactive and Vaccinia Venus inactive.
For Cc1cc(C(=O)CSc2nnnn2-c2ccc(O)cc2)c(C)n1Cc1ccc2c(c1)OCO2 the results were Pf growth 48h inconclusive, Pf growth 96h inactive and AMA1-RON2 inh inactive.
For O=C(Nc1ccc(Cl)c(S(=O)(=O)N2CCOCC2)c1)c1ccc2c(c1)OCO2 the results were Vaccinia mCherry inactive, Vaccinia Venus inactive and AMA1-RON2 inh inactive.
For CCOC(=O)C(C(=O)Nc1ccccn1)C1CCCCC1 (stereo not drawn) the results were Pf growth 48h inactive, Pf growth 96h 9.3µM and AMA1-RON2 inh inactive.
`Cc1ccc2c(c1)NC(=O)C(CC(=O)Nc1ccccc1Cl)O2` (stereo not drawn) gave Vaccinia mCherry inactive and Vaccinia Venus inactive.
For Cc1cc(C)c2c(=O)cc(C(=O)NCCc3ccc(S(N)(=O)=O)cc3)oc2c1 the results were Vaccinia mCherry inactive and Vaccinia Venus inactive.
For CNC(=S)N/N=C/c1cc(C)n(-c2ccc(Cl)c(Cl)c2)c1C the results were Vaccinia mCherry inactive, Pf growth 48h 15µM, Vaccinia Venus inactive, Pf growth 96h 9.3µM and AMA1-RON2 inh inactive.
`COc1ccccc1NC(=O)C1CCN(S(=O)(=O)c2cn(C)cn2)CC1` gave Vaccinia mCherry inactive and Vaccinia Venus inactive.
Cc1nn(C)cc1C(C(=O)NC1CCCCC1)N(C(=O)c1cnccn1)c1ccc(Oc2ccccc2)cc1 (stereo not drawn) was read as Vaccinia mCherry inactive, Pf growth 48h 5.9µM, Vaccinia Venus inactive, Pf growth 96h inactive and AMA1-RON2 inh inactive.
Screening Cc1cc(NC(=O)CSc2ccc3nnc(-c4ccccn4)n3n2)no1 returned Vaccinia mCherry inactive, Pf growth 48h inconclusive, Vaccinia Venus inactive, Pf growth 96h 12µM and AMA1-RON2 inh inactive.
Screening CCOC(=O)c1c(C)n(C)c2ccc(O)c(CN(C)C)c12 returned Pf growth 48h inactive, Vaccinia Venus inactive, Pf growth 96h inactive and AMA1-RON2 inh inactive.
Screening CCc1ccc(OCC(=O)N(Cc2ccc(C)cc2)Cc2ccco2)cc1 returned Vaccinia mCherry inactive and Vaccinia Venus inactive.
For Cc1cccn2c(=O)c3cc(C#N)c(=NC(=O)c4ccncc4)n(CCCOC(C)C)c3nc12 the results were Pf growth 48h 4.15µM, Vaccinia Venus inconclusive, Pf growth 96h 6.57µM and AMA1-RON2 inh inactive.
For C=CC[C@H](c1ccc(F)cc1)N(CC(C)C)S(=O)(=O)C=C the results were Vaccinia mCherry inactive and Vaccinia Venus inactive.
For CC1=C(C(=O)NC(C)c2ccc3c(c2)OCCO3)C2(CCC(C)CC2)OC1=O (stereo not drawn) the results were Vaccinia mCherry inactive, Pf growth 48h inconclusive, Vaccinia Venus inactive, Pf growth 96h 10µM and AMA1-RON2 inh inactive.
`COc1cccc(/C=N/Nc2cc(N3CCOCC3)ncn2)c1O` gave Vaccinia mCherry inconclusive, Pf growth 48h 0.93µM, Vaccinia Venus inactive, Pf growth 96h inactive and AMA1-RON2 inh inactive.
`O=C(NNc1nc2ccc(Cl)cc2s1)c1cc(-c2cccs2)nc2ccccc12` gave Vaccinia mCherry inconclusive, Pf growth 48h inconclusive, Vaccinia Venus inconclusive, Pf growth 96h 7.4µM and AMA1-RON2 inh inactive.
COc1ccc2c(c1)C(C)=CC(C)(C)N2S(=O)(=O)c1ccc(C)cc1 was read as Vaccinia mCherry inconclusive, Pf growth 48h inconclusive, Vaccinia Venus inactive, Pf growth 96h inactive and AMA1-RON2 inh inactive.
For CCOC(=O)N1CCC(NC(=O)c2cc3c(-c4cccc(OC)c4)nn(C)c3s2)CC1 the results were Vaccinia mCherry inactive, Pf growth 48h 9.3µM, Vaccinia Venus inactive and AMA1-RON2 inh inactive.
For C#CCOCCOCCOCCNc1nc(N2CCN(C(=O)CCCCCCCCCCNC(=O)[C@@H](CCSC)n3cc(CCO)nn3)CC2)nc(N2CCN(C(=O)CCCCCCCCCCNC(=O)[C@H](CO)n3cc(CCCCCN)nn3)CC2)n1 the results were Vaccinia mCherry inactive, Pf growth 48h 1µM, Vaccinia Venus inconclusive, Pf growth 96h inconclusive and AMA1-RON2 inh inactive.
